Experimental data: PubChem BioAssay (NCATS)
Records with an inconclusive call do not appear. Where a call stands in place of a potency, no number is given. Active and inactive are the calls of the source. Unless noted, calls follow the shape of the dose curve; as a rule, active = well fitted curve in the direction sought with a large enough effect; inconclusive = small, poorly fitted or top-dose-only effect, or another doubt; inactive = no such curve, though single readings can be large; an effect the other way counts as inactive or inconclusive.

Key:
[1] = biological target: Rap guanine nucleotide exchange factor 3 (Homo sapiens) (UniProt O95398); experiment: Confirmatory qHTS for antagonist of cAMP-regulated guanine nucleotide exchange factor 3 (EPAC1) (AID 1645880); also: nearly all actives have a fitted effect of over 55% in size
Sequence of Rap guanine nucleotide exchange factor 3 (Homo sapiens) (O95398 whole entry, looked up): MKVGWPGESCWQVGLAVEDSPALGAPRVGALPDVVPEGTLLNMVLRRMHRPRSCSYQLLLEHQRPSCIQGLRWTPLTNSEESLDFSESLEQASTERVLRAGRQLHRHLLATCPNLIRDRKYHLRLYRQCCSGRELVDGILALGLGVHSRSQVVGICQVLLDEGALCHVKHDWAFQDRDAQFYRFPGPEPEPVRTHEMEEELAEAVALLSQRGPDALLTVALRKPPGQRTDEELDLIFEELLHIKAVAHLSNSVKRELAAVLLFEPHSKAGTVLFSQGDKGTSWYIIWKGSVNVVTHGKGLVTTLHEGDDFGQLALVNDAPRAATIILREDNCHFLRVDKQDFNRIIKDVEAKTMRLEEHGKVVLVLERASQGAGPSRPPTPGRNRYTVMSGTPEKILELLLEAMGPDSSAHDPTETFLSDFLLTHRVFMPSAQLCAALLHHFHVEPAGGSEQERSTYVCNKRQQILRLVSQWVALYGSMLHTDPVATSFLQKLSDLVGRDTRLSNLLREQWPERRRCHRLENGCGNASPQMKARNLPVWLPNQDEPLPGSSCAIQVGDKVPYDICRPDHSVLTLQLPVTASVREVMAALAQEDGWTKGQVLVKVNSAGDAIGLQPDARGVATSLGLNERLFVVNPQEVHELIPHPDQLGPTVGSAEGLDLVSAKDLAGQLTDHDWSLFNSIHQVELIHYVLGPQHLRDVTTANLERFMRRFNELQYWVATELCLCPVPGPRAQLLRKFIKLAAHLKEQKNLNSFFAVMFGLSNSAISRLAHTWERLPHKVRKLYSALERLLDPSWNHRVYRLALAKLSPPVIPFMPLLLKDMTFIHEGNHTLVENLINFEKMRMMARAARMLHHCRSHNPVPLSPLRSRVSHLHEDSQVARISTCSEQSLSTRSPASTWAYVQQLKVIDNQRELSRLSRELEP
How it was run: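 Released BODIPY-GDP fluoresces less than Rap1-bound BODIPY-GDP; the signal is followed at 480/540 nm at 5-min intervals over 30 min, after 5 min at room temperature. Reactions contain 100 nM EPAC1, 250 nM RAP1B-BODIPY-GDP and 50 uM GDP; results are normalized to ATA and DMSO.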

[2] = biological target: Rap guanine nucleotide exchange factor 3 (Homo sapiens) (UniProt O95398); experiment: Confirmatory qHTS for agonist of cAMP-regulated guanine nucleotide exchange factor 3 (EPAC1) (AID 1645881); also: nearly all actives have a fitted effect of over 75% in size; also: potency is read from the fitted curve at half-maximal effect
[3] = biological target: Rap guanine nucleotide exchange factor 4 (Homo sapiens) (UniProt Q8WZA2); experiment: Confirmatory qHTS for agonist of cAMP-regulated guanine nucleotide exchange factor 4 (EPAC2) (AID 1645884);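 also: nucleotide exchange releases bodipy-GDP from Rap1 and this lowers its fluorescence; nearly all actives have a fitted effect of over 65% in size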; also: potency is read from the fitted curve at half-maximal effect
Sequence of Rap guanine nucleotide exchange factor 4 (Homo sapiens) (Q8WZA2 whole entry, looked up): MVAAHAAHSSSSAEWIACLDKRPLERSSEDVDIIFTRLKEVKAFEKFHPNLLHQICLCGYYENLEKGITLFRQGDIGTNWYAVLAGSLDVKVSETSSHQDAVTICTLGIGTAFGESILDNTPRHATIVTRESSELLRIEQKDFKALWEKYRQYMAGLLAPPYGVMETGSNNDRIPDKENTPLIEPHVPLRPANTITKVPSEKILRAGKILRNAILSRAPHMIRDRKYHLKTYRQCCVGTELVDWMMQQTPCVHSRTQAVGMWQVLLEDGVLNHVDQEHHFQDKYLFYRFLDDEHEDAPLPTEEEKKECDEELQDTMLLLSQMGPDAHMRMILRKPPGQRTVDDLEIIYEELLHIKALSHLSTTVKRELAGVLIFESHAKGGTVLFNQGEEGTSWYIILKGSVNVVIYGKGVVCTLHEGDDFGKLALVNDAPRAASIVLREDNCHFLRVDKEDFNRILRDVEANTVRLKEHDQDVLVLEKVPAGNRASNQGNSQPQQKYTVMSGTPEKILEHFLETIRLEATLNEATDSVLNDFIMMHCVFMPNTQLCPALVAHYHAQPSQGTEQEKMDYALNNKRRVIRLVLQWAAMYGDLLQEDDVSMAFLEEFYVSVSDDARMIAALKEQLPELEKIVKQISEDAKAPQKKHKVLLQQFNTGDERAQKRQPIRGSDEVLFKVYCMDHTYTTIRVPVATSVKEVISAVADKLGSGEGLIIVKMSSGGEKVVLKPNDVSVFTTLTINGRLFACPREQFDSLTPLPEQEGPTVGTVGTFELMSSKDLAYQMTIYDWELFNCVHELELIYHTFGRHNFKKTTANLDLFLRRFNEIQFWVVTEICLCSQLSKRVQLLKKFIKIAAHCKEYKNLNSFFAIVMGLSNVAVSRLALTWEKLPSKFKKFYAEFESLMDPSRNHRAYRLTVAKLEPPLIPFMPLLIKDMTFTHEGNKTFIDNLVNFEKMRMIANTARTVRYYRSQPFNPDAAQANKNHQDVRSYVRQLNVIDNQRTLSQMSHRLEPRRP

[4] = biological target: Rap guanine nucleotide exchange factor 4 (Homo sapiens) (UniProt Q8WZA2); experiment: Confirmatory qHTS for antagonist of cAMP-regulated guanine nucleotide exchange factor 4 (EPAC2) (AID 1645885); also: nearly all actives have a fitted effect of over 25% in size
[5] = biological target: Catechol O-methyltransferase (Homo sapiens) (UniProt P21964); experiment: Confirmatory Screen for Target Class Profiling of Small Molecule Inhibitors of Methyltransferases (AID 1745852; calls by dose curve; also: potency is read from the fitted curve at half-maximal effect); conditions: MTase-Glo luminescence, SAH detection, recombinant enzyme; measured here: COMT max response; stronger effect = lower value
Sequence of Catechol O-methyltransferase (Homo sapiens) (P21964 whole entry, looked up): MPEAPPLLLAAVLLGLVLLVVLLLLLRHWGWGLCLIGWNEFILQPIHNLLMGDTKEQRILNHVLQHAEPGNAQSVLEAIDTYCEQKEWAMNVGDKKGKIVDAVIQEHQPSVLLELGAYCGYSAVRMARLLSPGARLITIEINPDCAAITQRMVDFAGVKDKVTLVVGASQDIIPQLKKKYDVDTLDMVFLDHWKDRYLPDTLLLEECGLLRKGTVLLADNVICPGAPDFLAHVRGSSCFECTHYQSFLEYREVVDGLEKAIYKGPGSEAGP

[6] = biological target: Guanidinoacetate N-methyltransferase (Homo sapiens) (UniProt Q14353); experiment: as above; conditions: MTase-Glo luminescence, SAH detection, recombinant enzyme; activity change, negative = inhibition: at 57.3 µM (top of the series)

## CC(=O)[C@]1(O)Cc2c(O)c3c(c(O)c2[C@@H](O[C@H]2C[C@H](N)[C@H](O)[C@H](C)O2)C1)C(=O)c1c(O)cccc1C3=O
[1]
  Potency: inactive
[2]
  Potency: 70.6 µM (active)
[3]
  Potency: 79.3 µM (active)
[4]
  Potency: inactive

## Fc1ccc(C(OCCCc2cnc[nH]2)c2ccc(F)cc2)cc1
[5]
  activity: 0.59%
[6]
  activity change, negative = inhibition: 7.35%

## COC(=O)[C@H]1[C@H]2C[C@@H]3c4[nH]c5cc(OC)ccc5c4CCN3C[C@H]2C[C@@H](OC(=O)/C=C/c2cc(OC)c(OC)c(OC)c2)[C@@H]1OC
[1]
  Potency: inactive
[2]
  Potency: inactive
[4]
  Potency: inactive

## Oc1cc2c(cc1O)CN(C(=S)NCCc1ccc(Cl)cc1)CCC2
[2]
  Potency: inactive
[3]
  Potency: inactive
[5]
  activity: 160%
[6]
  activity change, negative = inhibition: 2.52%

## O=C(O)CC[C@@H](C(=O)O)N1C(=O)c2ccccc2C1=O
[5]
  activity: -23.9%
[6]
  activity change, negative = inhibition: -2.85%

## N.N.N.N.N.N.N.N.N.N.N.N.N.N.O.O.[Ru+4].[Ru+5].[Ru+5]
[5]
  activity: -14.7%
[6]
  Potency: 30.6 µM (active)

## c1ccc(CCNc2nc(-c3ccccc3)cs2)cc1
[1]
  Potency: inactive
[2]
  Potency: inactive
[3]
  Potency: inactive
[4]
  Potency: inactive

## O=C(c1cc(O)c(O)c([N+](=O)[O-])c1)c1ccccc1F
[5]
  activity: -103%
[6]
  activity change, negative = inhibition: -5.06%

## Cc1ccc(O)c(N=Nc2ccccc2)n1
[2]
  Potency: inactive
[3]
  Potency: inactive
